Data: PubChem BioAssay (Tox21)
Values joined by “and” are separate entries in the source; they are usually repeats but may differ in a detail not shown here. Identical values can stand only once. Results filed as inconclusive are left out. More than one record can exist for a structure, and the calls need not agree. Active and inactive are the calls of the source. Unless noted, calls follow the shape of the dose curve; as a rule, active = well fitted curve in the direction sought with a large enough effect in the repeat runs; inconclusive = weak or mixed curves; inactive = no such curve, though single readings can be large; an effect the other way counts as inactive or inconclusive.

Assays:
[1] = qHTS assay to identify small molecule agonists of H2AX (AID 1224845; active = well fitted activation curve with a large enough effect in the signal ratio in the repeat runs, not every such curve was filed as active; the % refers to the signal ratio; also: potency is read from the fitted curve at half-maximal effect)
Procedure, shortened: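 Wild-type CHO-K1 cells, plated overnight, exposed 3hr at 37C to 15 concentrations (0.76% DMSO final). Lysed, then HTRF anti-pH2AX (S139) cryptate and anti-H2AX-d2 antibodies, 24 hr room temperature; 665/620 nm emission read.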

[2] = qHTS assay to identify small molecule agonists of the hypoxia (HIF-1) signaling pathway (AID 1224846; active = well fitted activation curve with a large enough effect in the signal ratio in the repeat runs, not every such curve was filed as active; the % refers to the signal ratio)
Procedure, shortened: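 ME-180 HRE-bla reporter cells; compounds in DMSO, 17 h at 37C; read-out beta-lactamase via CCF4-AM FRET.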

[3] = qHTS assay to identify small molecule agonists of H2AX - cell viability counter screen (AID 1224847; calls by dose curve; also: nearly all actives have a fitted effect of over 30% in size; also: potency is read from the fitted curve at half-maximal effect)
Procedure, shortened: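 CHO-K1 cells plated overnight at 37C, then exposed 3 h at 37C to compounds at 15 concentrations (0.76% DMSO final). Viability by CellTiter-Glo luminescence after 30 min at room temperature.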

[4] = qHTS assay to identify small molecule antagonists of the estrogen related receptor (ERR) signaling pathway from Tox21 library (AID 1224848); also: nearly all actives have a fitted effect of over 50% in size; also: potency is read from the fitted curve at half-maximal effect
Procedure, shortened: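 Quantitative high-throughput format: ERR reporter cells (2,000/well) pre-incubated 6 h, treated 18 h at 37 C with compounds in DMSO alongside positive and negative controls, then read by ONE-Glo luminescence.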

[5] = qHTS assay to identify small molecule agonists of the estrogen related receptor (ERR) signaling pathway from Tox21 library (AID 1224849; calls by dose curve; also: nearly all actives have a fitted effect of over 15% in size); settings: ERR reporter cell line, ONE-Glo luciferase, 18 h
Procedure, shortened: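 Luciferase activity in ERR pathway reporter cells served as the agonist readout; exposure lasted 18 h at 37 C, with ONE-Glo detection after 30 min at room temperature.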

[6] = qHTS RealTime-Glo MT Cell Viability Assay in HepG2 cells - 24 hour (AID 1224867); also: nearly all actives have a fitted effect of over 50% in size; also: potency is read from the fitted curve at half-maximal effect
Procedure, shortened: (§1)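 Tox21 10K library screened in qHTS format on HepG2 cells carrying RealTime-Glo reagents. Compounds were added after a 5 h preincubation, and the luminescent signal from continuous culture was measured repeatedly during 40 h treatment.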

[7] = qHTS RealTime-Glo MT Cell Viability Assay in HEK293 cells - 32 hour (AID 1224868); also: nearly all actives have a fitted effect of over 50% in size; also: potency is read from the fitted curve at half-maximal effect
Procedure, shortened: (§2)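 Luminescence generated by NanoLuc from substrate produced by living HEK293 cells served as the viability signal. Each value reflects the reading at its stated time point during continuous 40 h compound exposure at 37 C.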

[8] = A CellTox Green Cytotoxicity Assay to monitor cytotoxicity in HEK293 cells - 0 hour (AID 1224869); also: nearly all actives have a fitted effect of over 50% in size; also: potency is read from the fitted curve at half-maximal effect
Procedure, shortened: (§3)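 Real-time, in one plate: 600 HEK293 cells/well with dead-cell DNA dye, pinned compound after 5 h, 37 C incubation over 40 h; viable cells give no appreciable fluorescence.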

[9] = qHTS RealTime-Glo MT Cell Viability Assay in HepG2 cells - 40 hour (AID 1224870); also: nearly all actives have a fitted effect of over 50% in size; also: potency is read from the fitted curve at half-maximal effect
Procedure, shortened: (§4)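 HepG2 cells (600/well) mixed with RealTime-Glo MT reagent, settled 5 h at 37 C/5% CO2 before compound addition. Nonlytic NanoLuc luminescence from viable-cell prosubstrate reduction read repeatedly during 40 h treatment at 37 C.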

[10] = A CellTox Green Cytotoxicity Assay to monitor cytotoxicity in HEK293 cells - 40 hour (AID 1224871); also: nearly all actives have a fitted effect of over 45% in size; also: potency is read from the fitted curve at half-maximal effect
Procedure, shortened: as §3

[11] = qHTS RealTime-Glo MT Cell Viability Assay in HEK293 cells - 16 hour (AID 1224872); also: nearly all actives have a fitted effect of over 50% in size; also: potency is read from the fitted curve at half-maximal effect
Procedure, shortened: as §2

[12] = qHTS RealTime-Glo MT Cell Viability Assay in HepG2 cells - 8 hour (AID 1224873); also: nearly all actives have a fitted effect of over 55% in size; also: potency is read from the fitted curve at half-maximal effect
Procedure, shortened: as §4

[13] = qHTS RealTime-Glo MT Cell Viability Assay in HEK293 cells - 40 hour (AID 1224874); settings: RealTime-Glo luminescence; max response: stronger effect = lower value; also: nearly all actives have a fitted effect of over 50% in size; also: potency is read from the fitted curve at half-maximal effect
Procedure, shortened: (§5)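 Kinetic, non-lysing viability readout. Seed HEK293 (600/well) with reagent, incubate 5 h at 37 C/5% CO2, pin 23 nL compound in DMSO, incubate at 37 C, read luminescence at 0, 8, 16, 24, 32, 40 h.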

[14] = A CellTox Green Cytotoxicity Assay to monitor cytotoxicity in HepG2 cells - 16 hour (AID 1224876); also: nearly all actives have a fitted effect of over 45% in size; also: potency is read from the fitted curve at half-maximal effect
Procedure, shortened: (§6)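 Cytotoxicity was tracked as dead-cell DNA fluorescence in HepG2 cells treated with test compounds at 37 C; each time-point value comes from one kinetic series spanning 0, 8, 16, 24, 32 and 40 h.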

[15] = qHTS RealTime-Glo MT Cell Viability Assay in HepG2 cells - 32 hour (AID 1224877); also: nearly all actives have a fitted effect of over 55% in size; also: potency is read from the fitted curve at half-maximal effect
Procedure, shortened: as §1

[16] = A CellTox Green Cytotoxicity Assay to monitor cytotoxicity in HepG2 cells - 24 hour (AID 1224878); also: nearly all actives have a fitted effect of over 45% in size; also: potency is read from the fitted curve at half-maximal effect
Procedure, shortened: as §6

[17] = A CellTox Green Cytotoxicity Assay to monitor cytotoxicity in HepG2 cells - 40 hour (AID 1224879); also: nearly all actives have a fitted effect of over 40% in size; also: potency is read from the fitted curve at half-maximal effect
Procedure, shortened: as §6

[18] = qHTS RealTime-Glo MT Cell Viability Assay in HEK293 cells - 0 hour (AID 1224880); also: top concentration of the series differs between compounds; nearly all actives have a fitted effect of over 45% in size
Procedure, shortened: as §5

[19] = A CellTox Green Cytotoxicity Assay to monitor cytotoxicity in HEK293 cells - 32 hour (AID 1224881); also: nearly all actives have a fitted effect of over 40% in size; also: potency is read from the fitted curve at half-maximal effect
Procedure, shortened: as §3

[20] = A CellTox Green Cytotoxicity Assay to monitor cytotoxicity in HEK293 cells - 24 hour (AID 1224875); also: nearly all actives have a fitted effect of over 45% in size; also: potency is read from the fitted curve at half-maximal effect
Procedure, shortened: as §3
% is scaled to controls: 0 for no effect and ±100 for the full control effect.

CCCCOCC1CO1 (centres undefined)
inactive and 38.9 µM (active): Potency [16]
inactive: Potency [1] | outcome [2] | Potency [3] | Potency [4] | activity change, positive = activation ([5]; at 92.4 µM (top of the series)) 0.0042% and -11% | Potency [6] | Potency [7] | Potency [9] | Potency [11] | Potency [12] | max response [13] 4.37% and 7.91% | Potency [15] | Potency [18]
inactive and 19.5 µM (active): Potency [8] | Potency [10] | Potency [19]
inactive and 43.6 µM (active): Potency [14] | Potency [17]

COP(=S)(OC)SCn1nnc2ccccc2c1=O
active: Potency [4] 53.4 µM and 61.1 µM | Potency [13] 48 µM
inactive: Potency [1] | outcome [2] | Potency [3] | activity change, positive = activation ([5]; at 92.4 µM (top of the series)) -43.4% and -47.5% | Potency [6] | Potency [8] | Potency [9] | Potency [10] | Potency [12] | Potency [20] | Potency [14] | Potency [16] | Potency [17] | Potency [18] | Potency [19]

CCOS(=O)(=O)OCC
inactive: Potency [1] | outcome [2] | Potency [3] | Potency [6] | Potency [8] | Potency [10] | Potency [11] | Potency [12] | Potency [20] | Potency [14] | Potency [15] | Potency [16] | Potency [17] | Potency [18] | Potency [19]

c1ccc2c(c1)Nc1ccccc1S2
active: Potency [7] 11 µM and 13.4 µM | Potency [11] 6.92 µM and 12 µM | Potency [13] 14.3 µM and 13.4 µM
inactive: outcome [2] | Potency [3] | Potency [4] | activity change, positive = activation ([5]; at 42.5 µM (top of the series)) -0.479% | activity change, positive = activation ([5]; at 92.4 µM (top of the series)) -21.3% | Potency [6] | Potency [8] | Potency [10] | Potency [12] | Potency [20] | Potency [14] | Potency [15] | Potency [16] | Potency [17] | Potency [19]

CC(C)=CC1C(C(=O)OCc2cccc(Oc3ccccc3)c2)C1(C)C (centres undefined)
inactive: Potency [1] | outcome [2] | Potency [4] | activity change, positive = activation ([5]; at 42.5 µM (top of the series)) -0.963% | activity change, positive = activation ([5]; at 92.4 µM (top of the series)) -0.843% | Potency [6] | Potency [7] | Potency [8] | Potency [9] | Potency [10] | Potency [11] | Potency [12] | Potency [20] | Potency [14] | Potency [16] | Potency [17] | Potency [18] | Potency [19]

CC(C)(c1ccccc1)c1ccc(O)c(C(C)(C)c2ccccc2)c1
inactive: activity change, positive = activation ([5]; at 92.4 µM (top of the series)) -71.4% and -64.9% | Potency [8] | Potency [18]
active: Potency [1] 39.7 µM | Potency [3] 28.1 µM and 56.6 µM | Potency [4] 42.9 µM and 48.6 µM | Potency [6] 54.4 µM and 43.6 µM | Potency [9] 49 µM | Potency [10] 24.3 µM and 43.6 µM | Potency [11] 21.7 µM and 43.6 µM | Potency [12] 48.5 µM and 38.9 µM | Potency [13] 17.2 µM and 43.6 µM | Potency [20] 43.2 µM and 49 µM | Potency [14] 48.5 µM and 43.6 µM | Potency [15] 49 µM | Potency [16] 48.5 µM and 43.6 µM | Potency [17] 54.4 µM and 43.6 µM | Potency [19] 38.5 µM and 43.6 µM

CCC[CH2][Sn]([Cl])([Cl])[CH2]CCC
active: Potency [1] 1.28 µM and 1.27 µM | Potency [3] 11.4 µM and 25.3 µM | Potency [4] 155 nM and 172 nM | Potency [6] 313 nM and 219 nM | Potency [9] 198 nM and 138 nM | Potency [10] 351 nM and 490 nM | Potency [11] 198 nM and 174 nM | Potency [12] 7.86 µM and 8.71 µM | Potency [13] 88.2 nM and 110 nM | Potency [20] 556 nM and 2.19 µM | Potency [14] 2.22 µM and 1.74 µM | Potency [15] 222 nM and 155 nM | Potency [16] 442 nM and 436 nM | Potency [17] 313 nM and 309 nM | Potency [19] 442 nM and 1.38 µM
inactive: activity change, positive = activation ([5]; at 92.4 µM (top of the series)) -84.1% and -80% | Potency [8] | Potency [18]

CC(O)CN(CC(C)O)CC(C)O (centres undefined)
inactive: Potency [1] | outcome [2] | Potency [3] | Potency [6] | Potency [8] | Potency [10] | Potency [11] | Potency [12] | max response [13] 2.85% and 7.82% | Potency [20] | Potency [14] | Potency [16] | Potency [17] | Potency [18] | Potency [19]

Nc1ccc([N+](=O)[O-])cc1N
-63% (inactive) and 34.6% (active): activity change, positive = activation ([5]; at 92.4 µM (top of the series))
inactive: outcome [2] | Potency [3] | Potency [4] | Potency [6] | Potency [7] | Potency [8] | Potency [9] | Potency [10] | Potency [11] | Potency [12] | max response [13] 0.0622% and -18.5% | Potency [20] | Potency [14] | Potency [15] | Potency [16] | Potency [17] | Potency [18]

Oc1ccc(Cl)cc1Cc1ccccc1
inactive and 15.7 µM (active): Potency [16]
inactive and 49.6 µM (active): Potency [6]
active: Potency [3] 89.8 µM and 81 µM | Potency [10] 11 µM and 21.3 µM | Potency [11] 21.9 µM and 17.6 µM | Potency [13] 21.9 µM and 27.9 µM | Potency [20] 8.71 µM | Potency [19] 12.3 µM and 22.1 µM and 21.3 µM
inactive and 19.7 µM (active): Potency [17]
inactive: Potency [1] | Potency [8] | Potency [9] | Potency [18]
49.6 µM (active) and inactive: Potency [12]
inactive and 33.1 µM (active): Potency [14]

Clc1cccc(C(Cl)(Cl)Cl)n1
inactive: Potency [1] | outcome [2] | Potency [3] | Potency [6] | Potency [8] | Potency [9] | Potency [11] | Potency [12] | max response [13] 2.13% and -1.58% | Potency [20] | Potency [18]

CC(C)COC(=O)c1ccccc1C(=O)OCC(C)C
inactive: Potency [1] | outcome [2] | Potency [3] | Potency [6] | Potency [7] | Potency [8] | Potency [10] | Potency [11] | Potency [12] | max response [13] 8.51% and 5.74% | Potency [20] | Potency [14] | Potency [15] | Potency [16] | Potency [17] | Potency [18] | Potency [19]
